Among all 16,000 compounds or so, about 2,600 (16%) were called active. Roughly 20% stayed inconclusive and do not appear here. The call rests on the fitted dose curve; in most records, active means well fitted curve in the direction sought with a large enough effect; inconclusive means small, poorly fitted or top-dose-only effect, or effect the other way; inactive means no such curve, though single readings can be large or run the other way. Not all results are given here.
Target: Cytochrome P450 2D6 (Homo sapiens) (UniProt P10635)
Experiment: Cytochrome panel assay with activity outcomes
Settings: recombinant CYP, pro-luciferin dealkylation, luminescence, p450-cyp2d6; series mostly up to 57.1 µM
On the % scale 0 is the no-effect control and ±100 the full control effect.

Cytochrome P450 2D6 (Homo sapiens), sequence (P10635 whole entry, looked up): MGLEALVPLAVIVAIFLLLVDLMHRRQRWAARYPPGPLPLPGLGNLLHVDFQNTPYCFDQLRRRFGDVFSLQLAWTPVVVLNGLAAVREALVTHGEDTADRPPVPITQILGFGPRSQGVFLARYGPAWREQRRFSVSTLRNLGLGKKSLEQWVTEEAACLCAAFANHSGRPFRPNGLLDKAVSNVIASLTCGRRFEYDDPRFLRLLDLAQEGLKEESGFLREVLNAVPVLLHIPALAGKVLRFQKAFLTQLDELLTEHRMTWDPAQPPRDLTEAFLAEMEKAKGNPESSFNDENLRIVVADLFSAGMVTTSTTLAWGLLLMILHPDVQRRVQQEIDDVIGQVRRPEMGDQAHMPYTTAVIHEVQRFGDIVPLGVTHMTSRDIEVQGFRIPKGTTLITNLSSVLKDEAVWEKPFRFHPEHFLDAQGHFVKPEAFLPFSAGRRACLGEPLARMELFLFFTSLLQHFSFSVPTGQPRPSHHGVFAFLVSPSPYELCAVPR

Row | Compound | AC50 | activity, negative = inhibition
1 | Nc1ncnc2c1cnn2-c1ccccc1 | inactive | 
2 | COc1ccccc1CNC(=O)CSc1nc2nc(C)cc(C)n2n1 | 15.8 µM (active) | 
3 | FC(F)(F)c1ccccc1-c1ccc2ncnc(NCc3cccnc3)c2c1 | 1.58 µM (active) | 
4 | Cn1c(=O)c2[nH]c(/N=N\N3CCN(CCO)CC3)nc2n(C)c1=O |  | 3.89% [at 11.4 µM] (inactive)
5 | NC(=NCCC[C@H](N)C(=O)O)NO | inactive | 
6 | COC(=O)COc1ccc2c(-c3cccc([N+](=O)[O-])c3)cc(=O)oc2c1 | inactive | 
7 | CC1(C)S[C@@H]2[C@H](NC(=O)[C@H](C(=O)O)c3ccsc3)C(=O)N2[C@H]1C(=O)O | inactive | 
8 | Cc1ccc2c(c1)N(CCC(=O)NCc1ccc3c(c1)OCO3)C(=O)CO2 | 14.1 µM (active) | 
9 | O=C(Nc1cccnc1)c1ccc(COc2cc(Cl)ccc2Cl)o1 | 15.8 µM (active) | 
10 | CO/N=C(\C)CCN1CCCc2nc(C)c(C)cc21 | 3.98 µM (active) | 
11 | O=C1Nc2cc(C(=O)N3CCOCC3)ccc2SC1N1CCOCC1 (configuration not stated) | inactive | 
12 | O=C(CSc1nncn1-c1ccccc1)Nc1ccc(N2CCOCC2)cc1 | inactive | 
13 | Cc1ccc[n+](CC(=O)c2cc3ccccc3oc2=O)c1 | inactive | 
14 | CC(C)NNC(=O)c1ccncc1 | inactive | 
15 | Cc1cc(C)c(S(=O)(=O)N2CCN(c3ccc([N+](=O)[O-])c(NCC4CCCO4)c3)CC2)c(C)c1 (configuration not stated) | inactive | 
16 | C/C(=N/NC(=O)Cc1cccn1C)c1ccccc1 | inactive | 
17 | CC1(C)O[C@@H]2O[C@H]([C@H](O)CO/N=C3/[C@H]4O[C@@H]4[C@@H](O)[C@H]4[C@H]3CCn3c(=O)n(-c5ccccc5)c(=O)n34)[C@@H](O)[C@@H]2O1 |  | 7.2% [at 11.4 µM] (inactive)
18 | COc1ccc(O)c(/C=N/NC(=O)c2ccc(OCc3cccc(Br)c3)cc2)c1 | inactive | 
19 | COC(=O)c1ccccc1NC(=O)c1ccc(F)cc1 | 5.01 µM (active) | 
20 | CC(C)(C)c1cc2c(O)c(c1)Cc1cc(C(C)(C)C)cc(c1O)Cc1cc(C(C)(C)C)cc(c1O)Cc1cc(C(C)(C)C)cc(c1O)Cc1cc(C(C)(C)C)cc(c1O)Cc1cc(C(C)(C)C)cc(c1O)Cc1cc(C(C)(C)C)cc(c1O)Cc1cc(C(C)(C)C)cc(c1O)C2 |  | 12.2% [at 11.4 µM] (inactive)
21 | O=C(O)CCCSc1ccccc1 |  | 0.436% [at 11.4 µM] (inactive)
22 | CN(C)S(=O)(=O)c1cccc(NC(=O)COC(=O)c2ccc(Br)o2)c1 | inactive | 
23 | Cc1nc2cnc(Oc3cccc(Cl)c3)nc2n(CCc2ccccc2)c1=O | inactive | 
24 | C[C@@H]1C(=O)N(C)C(=O)c2nc[nH]c21 | inactive | 
25 | Cc1ncc([N+](=O)[O-])n1CCO | inactive | 
26 | O=c1cc(-c2ccccc2)[nH]n1-c1ccc([N+](=O)[O-])cc1 | inactive | 

Row | Compound | AC50 | activity, negative = inhibition
27 | COc1ccc(C(Cl)=C(c2ccc(OC)cc2)c2ccc(OC)cc2)cc1 |  | -1.8% [at 25.6 µM] (inactive)
28 | O=C(Nc1cccc(-c2nc3ccccc3s2)c1)c1ccc2c(c1)OCO2 | 0.1 µM (active) | 
29 | O=C1/C(=C\c2ccc(Br)o2)SC(=Nc2ccccc2)N1c1ccccc1 | inactive | 
30 | Cc1n[nH]c(C)c1N=Nc1cc(Cl)ccc1Cl | inactive | 
31 | COC(=O)c1cnn(C(=O)c2ccccc2Br)c1N | inactive | 
32 | O=C(O)/C=C\C(=O)N1Cc2cc3ccccc3nc2C1 |  | -1.33% [at 11.4 µM] (inactive)
33 | CC(C)CN1CC2(CCN(C(=O)c3cccc(F)c3)CC2)C1 | inactive | 
34 | CC(C)c1nnc(-c2ccc(Cl)cc2)c(N(C)C)n1 | inactive | 
35 | CCC1CCCCN1CCn1c(=S)[nH]c2cc(OC)c(OC)cc2c1=O (configuration not stated) | 0.178 µM (active) | 
36 | COc1ccc(NC(=S)Nc2ncccc2C)c(OC)c1 | inactive | 
37 | CCN1C(=O)C2(SC(NC(C)=O)=NN2C(C)=O)c2cc(C)ccc21 (configuration not stated) | inactive | 
38 | Nc1c(-c2cccs2)cnn1-c1nc(-c2ccc(Cl)cc2Cl)cs1 | inactive | 
39 | COc1ccc(Oc2ncc3nc(CCc4ccccc4)c(=O)n(C4CC4)c3n2)cc1 | inactive | 
40 | CCCC[C@H](CC)CN1CN(C[C@@H](CC)CCCC)CC(C)(N)C1 | 1.26 µM (active) | 
41 | CCCCCc1nnc(NC(=O)C(=O)OCC)s1 | inactive | 
42 | c1nc(N2CCNCC2)c2cc(-c3ccc4c(c3)OCO4)ccc2n1 | 2.51 µM (active) | 
43 | COc1ccc2c(c1)CCc1sc(NC(=O)c3ccc(C)cc3)nc1-2 | inactive | 
44 | O=C(c1cccc(F)c1)N1CCC[C@@]2(CCN(c3cccc(-c4ccccc4)c3)C2)C1 | inactive | 
45 | COc1ccc(N2CCN(Cc3nc4c(c(=O)n(C)c(=O)n4C)n3CC(C)=O)CC2)cc1 | inactive | 
46 | CN1/C(=C/C=C(/C#N)C(N)=O)C(C)(C)c2ccccc21 | inactive | 
47 | CCOC(=O)Nc1ccc(C(=O)NCC2CCCO2)cc1 (configuration not stated) | inactive | 
48 | Nc1ncncc1-c1ccc([N+](=O)[O-])cc1 | inactive | 
49 | O=C(Nc1ncn[nH]1)c1ccc([N+](=O)[O-])cc1[N+](=O)[O-] | inactive | 
50 | CCCSc1nc(C)cc(C)c1C(N)=O | inactive | 
51 | CNc1nc(-c2c(C)noc2C)nc2ccccc12 | inactive | 
52 | COc1cccc(Cn2c(=O)c(-c3cccs3)nc3cnc(OCc4ccccc4)nc32)c1 | inactive | 

Reference: PubChem BioAssay AID1851 (National Center for Advancing Translational Sciences (NCATS), 2009)
